Experimental data: the supplement of paper PMC3414501
Counter-ions that a name gives are not always drawn.

Columns and labels:
[1] = system: S. cerevisiae SK1 pCDA2-eGFP (USY613), sporulating; test: CDA2-GFP sporulation assay sensitivity score (z-score vs DMSO controls); higher = stronger inhibition of sporulation, active = hit call of the paper;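 further: active if sensitivity score above 5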
[2] = system: S. cerevisiae NKY1551 his4x/his4B, sporulating; test: HIS4 meiotic recombination assay sensitivity score (z-score vs DMSO controls); higher = stronger inhibition of sporulation/recombination, active = hit call of the paper;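 further: active if sensitivity score above 5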
[3] = system: S. cerevisiae AD1-9 (efflux-pump deficient), vegetative growth in YPD; test: growth sensitivity score (doubling time z-score vs DMSO controls); higher = slower growth, strongly negative scores also mark growth inhibition (complete suppression), active = hit call of the paper
In short: (§1)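 Yeast (Saccharomyces cerevisiae BY4741 and AD1-9) was grown in rich medium in microtiter plates from a starting OD600 of 0.065, with optical density read every 15 min over 24 hours. The growth sensitivity score was the difference between compound and solvent-only means, divided by the solvent-only standard deviation. Every experiment had eight solvent-only wells.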

[4] = system: S. cerevisiae BY4741 (wild-type), vegetative growth in YPD; test: as above
In short: as §1

SMILES | CDA2-GFP sporulation assay sensitivity score [1] | HIS4 meiotic recombination assay sensitivity score [2] | growth sensitivity score [3] | growth sensitivity score [4]
CCN1CCC[C@H]1CNC(=O)c1cc(S(N)(=O)=O)ccc1OC [Levosulpiride] (stock concentration (mM, diluted 1:100): 10) | 0.11 (inactive) | 0.77 (inactive) | -0.24 (inactive) | 0.25 (inactive)
O=c1c(O[C@@H]2O[C@H](CO)[C@H](O)[C@H](O)[C@H]2O)c(-c2ccc(O)c(O)c2)oc2cc(O)cc(O)c12 [Hyperoside] (stock concentration (mM, diluted 1:100): 8.8) | 0.06 (inactive) | 0.06 (inactive) | 0.09 (inactive) | -0.31 (inactive)
Nc1nc(Cl)nc2c1ncn2[C@H]1C[C@H](O)[C@@H](CO)O1 [2-Chloro-2-Deoxyadenosine] (stock concentration (mM, diluted 1:100): 10) | 1.98 (inactive) | -1.07 (inactive) | -1.81 (inactive) | -0.67 (inactive)
CC(C)[C@H](N)C(=O)OCCOCn1cnc2c(=O)nc(N)[nH]c21 [Valaciclovir hydrochloride] (stock concentration (mM, diluted 1:100): 9) | 0.8 (inactive) | 0.04 (inactive) | -0.28 (inactive) | 0.36 (inactive)
CC(C)(C#N)c1cc(Cn2cncn2)cc(C(C)(C)C#N)c1 [Anastrozole] (stock concentration (mM, diluted 1:100): 10) | 3.64 (inactive) | 0.04 (inactive) | -1.94 (inactive) | -0.82 (inactive)
Cc1nccn1CC1CCc2c(c3ccccc3n2C)C1=O (stereo not given) [Ondansetron hcl] (stock concentration (mM, diluted 1:100): 8.9) | -0.41 (inactive) | -0.73 (inactive) | -1.11 (inactive) | -0.22 (inactive)
COc1ccc2[nH]c([S+]([O-])Cc3ncc(C)c(OC)c3C)nc2c1 (stereo not given) [Omeprazole] (stock concentration (mM, diluted 1:100): 10) | 6.11 (inactive) | -1.05 (inactive) | -3.25 | 0.39 (inactive)
Cc1ncc([N+](=O)[O-])n1CCO [Metronidazole] (stock concentration (mM, diluted 1:100): 10) | 0.28 (inactive) | 0.15 (inactive) | -0.99 (inactive) | -0.2 (inactive)
COCCOC(=O)C1=C(C)NC(C)=C(C(=O)OC(C)C)C1c1cccc([N+](=O)[O-])c1 (stereo not given) [Nimodipine] (stock concentration (mM, diluted 1:100): 10) | 0.44 (inactive) | 4.27 (inactive) | 260 (active) | 0.46 (inactive)
COc1ccccc1OCC(O)CN1CCN(CC(=O)Nc2c(C)cccc2C)CC1 (stereo not given) [Ranolazine dihydrochloride] (stock concentration (mM, diluted 1:100): 8.6) | -1.05 (inactive) | -1.05 (inactive) | -1.41 (inactive) | -0.31 (inactive)
OCc1cc(C(O)CNCCCCCCOCCCCc2ccccc2)ccc1O (stereo not given) [Salmeterol] (stock concentration (mM, diluted 1:100): 10) | 10.5 (inactive) | 0.79 (inactive) | 41.2 (active) | 3.81 (active)
CCOC(=O)[C@H](CCc1ccccc1)N[C@@H](C)C(=O)N1[C@H](C(=O)O)C[C@@H]2CCC[C@@H]21 [Ramipril] (stock concentration (mM, diluted 1:100): 10) | 0.92 (inactive) | -1.04 (inactive) | 2.05 (active) | -0.9 (inactive)
Cc1cccc(Nc2ccncc2S(=O)(=O)NC(=O)NC(C)C)c1 [Torasemide] (stock concentration (mM, diluted 1:100): 9.9) | -0.45 (inactive) | 0.74 (inactive) | -2.4 | -0.66 (inactive)
COc1ccc(C2CNC(=O)C2)cc1OC1CCCC1 (stereo not given) [Rolipram] (stock concentration (mM, diluted 1:100): 10) | -2.81 (inactive) | -0.47 (inactive) | -1.05 (inactive) | -0.71 (inactive)
Nc1[nH]c(=O)ncc1F [5-Fluorocytosine] (stock concentration (mM, diluted 1:100): 10.5) | 0.12 (inactive) | -1.29 (inactive) | 36.6 (active) | 54.5 (active)
